Measured values taken from the supplement of paper PMC11577813, “Eurasian spruce bark beetle detects lanierone using a highly expressed specialist odorant receptor, present in several functional sensillum types” (BMC Biology, 2024).
± gives the standard deviation of the averaged measurements.

What follows are molecules tested on (4S)-cis-verbenol A-neuron OSN class (assay: net action potential response of A-neuron (blank-subtracted) (spikes/s (Hz)); higher = stronger excitation). Conditions: 10 µg on filter paper; neuron: A neuron (large spike amplitude).
Protocol: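 Single sensillum recordings from antennal olfactory sensilla of live adult Ips typographus. Each compound was 10 µg in paraffin oil on filter paper, delivered as a 0.5 s puff. Net response = spikes in the first 0.5 s of response minus the 0.5 s pre-stimulus count, doubled to give Hz, with blank response subtracted. Values are for the large-spike A-neuron class of each of seven sensillum types that co-house the lanierone B-neuron; N = 1-4 sensilla, averaged.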

Compound | net action potential response
Cc1ccccc1 [Toluene] | 1.33 ± 6.4
O=Cc1ccccc1 [Benzaldehyde] | 2 ± 6
C=CCc1ccc(OC)cc1 [Estragole] | -2 ± 3.5
